Hits are enriched below; roughly 11% of the tested compounds scored in any of these assays.
Autophagy mod – alters autophagy in cells. MEF GFP-LC3 puncta imaging; test concentration mostly 10 µM. calls only at 10 µM (by protocol). 190,000 compounds, 0.98% hits;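 active = percentage of spot-positive cells more than 3 SD above its plate mean, without a fluorescence outlier flag or 80% toxicity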;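 also: spot-positive cell cutoff set from DMSO-treated cells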
WT yeast gro inh – growth inhibition of WT yeast, mitochondrial fusion screen | mitochondrial fusion phenotypic screen, WT strain | inhibition, % at 10 µM | 190,000 compounds, 2.1% hits; in the data active = inhibition above about 58%; tested in S. cerevisiae
Insulin prom up – MIN6 insulin promoter up-regulation; MIN6 insulin promoter-GFP reporter, high-content imaging; stronger effect = higher value; z-score at 5 µM; 190,000 compounds, 0.3% hits;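 active = z-score above 3 at 5 µM with at least 500 cells counted in the well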
L major viab – Leishmania major promastigote growth inhibition; Leishmania major promastigotes, resazurin fluorescence viability; inhibition, % at 10 µM; 200,000 compounds, 9% hits; AID 1063; in the data active = inhibition above about 50%;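 also: promastigotes grown with compound for 44 hours at 28 °C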
INS promoter inh – TRM-6 insulin promoter activity inhibition; 130,000 compounds, 0.9% hits; inhibition, % at 2 µM; TRM-6 cells (human fetal islet line), insulin promoter-eGFP reporter, imaging; reporter expression induced with tamoxifen;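 active = inhibition above the mean plus 3 SD, with well images judged a real hit on visual review, cut at about 60% in these data, passing the limit was not always enough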
* marks the source's active call; other numbers are inactive results; i = inactive; ? = inconclusive; nt = no result shown; + = active, no number.

SMILES | Autophagy mod | WT yeast gro inh | Insulin prom up | L major viab | INS promoter inh
COc1ccc(C(=O)NC(=S)NNC(=O)c2ccc(NC(=O)C(C)C)cc2)cc1 | i | -28 | -0.11 | 71* | 31
CC(C)(C)OC(=O)[C@H]1[C@H](c2ccc([N+](=O)[O-])cc2)C2(C(=O)c3ccccc3C2=O)C2c3ccccc3C=NN21 (stereo partly specified) | i | 17 | -0.44 | 21 | 26
CC(CCc1ccccc1)NC(=O)C(Cc1ccccc1)NS(=O)(=O)c1cccs1 (stereo unspecified) | i | 24 | 0.11 | 89* | -35
CCn1c(-c2ccccc2Cl)nn(CC(=O)Nc2ccc(OC)cc2)c1=S | i | -17 | -0.13 | 3 | nt
COc1ccc(/C=C/C(=O)Nc2nonc2NC(C)=O)cc1 | i | 3 | 0.05 | 5 | nt
CN1CCC/C1=C1/C(=O)N(c2ccccc2)N=C1NC(=O)Nc1cccc(Cl)c1 | i | -7 | 0.07 | 9 | nt
CCO[C@H]1OC(C(=O)N2CCN(Cc3ccc4c(c3)OCO4)CC2)=C[C@@H](C2CC2)[C@@H]1CCCO | i | 8 | -0.65 | 77* | nt
CC(C)OC(=O)C(=O)NNc1ccccc1 | i | 72* | 0.66 | 42 | -6
CCCCCC[n+]1c(-c2ccccc2)csc1Nc1ccccc1 | i | 69* | -0.15 | 9 | nt
Cc1nc2ccc([N+](=O)[O-])cc2[nH]1 | i | 0 | 0.35 | 2 | 64
CC(/C=C/c1ccccc1F)=N\NC(=O)c1cccc(F)c1 | i | 19 | -0.38 | 90* | 13
CCOc1ccccc1C1N=C(c2ccc(OC)cc2)CC(c2ccccc2O)N1 (stereo unspecified) | i | 20 | 0.26 | 51* | 35
Cc1ccc(NC(=O)CN2C(=O)c3ccccc3C2=O)nc1 | i | 5 | 0.29 | -5 | nt
CC(C)c1cccc(C(C)C)c1NC(=O)Cn1c(=O)cnc2ccccc21 | i | 11 | 0.04 | 92* | -8
Cc1cc(-c2nn(-c3ccccc3F)cc2CN2CCN(c3ccccn3)CC2)c(C)s1 | i | 66* | -0.33 | 38 | nt
COc1ccc(C(=O)NNC(=O)CCn2nnc(-c3ccc(Cl)cc3)n2)cc1OC | i | -2 | -0.04 | -5 | nt
Cn1c(=O)c2c(nc(N3CCCCCC3)n2Cc2cccc3ccccc23)n(C)c1=O | i | 81* | -1.7 | 35 | nt
Cc1ccc(OCC(=O)Nc2cccc(S(=O)(=O)N3CCCCCC3)c2)c([N+](=O)[O-])n1 | i | 7 | 0.19 | 30 | nt
CCOC(=O)c1c(C)nc(-c2ccccc2)nc1NC(=O)CC | i | 19 | 2.9 | 6 | 71*
COc1ccc(OC)c(-c2c(C#N)c(N)nc3c2c(=O)nc2sccn23)c1 | + | 2 | -0.14 | 1 | 0
CC(C)(C)NC(=O)CCN(/N=C/c1ccc([N+](=O)[O-])o1)C1=NS(=O)(=O)c2ccccc21 | i | -8 | 0.07 | 99* | -63
COc1ccc(NS(=O)(=O)c2cc(S(C)(=O)=O)ccc2C)cc1 | i | -7 | 0.1 | 49 | -38
N#Cc1ccsc1NC(=O)COC(=O)c1cc2ccccc2cc1O | i | 1 | 0.39 | 79* | 35
Cc1c(C(=O)O)c(C(=O)O)c2n1CCS2 | nt | nt | 1 | nt | nt
O=C1c2[nH]nc(-c3ccccc3O)c2C(c2ccccc2)N1Cc1ccco1 (stereo unspecified) | i | -11 | 1.4 | 78* | nt
SMILES | Autophagy mod | WT yeast gro inh | Insulin prom up | L major viab | INS promoter inh
Nc1c2c(nc3ccccc13)N(C1CCCCC1)CC2 | nt | 15 | -0.72 | nt | nt
COc1ccc(N2CCN(C(=O)c3ccc(Cn4c(=S)[nH]c5ccc(N6CCOCC6)cc5c4=O)cc3)CC2)cc1 | i | 8 | nt | 91* | nt
CC1(C)Cc2c(sc3nnn(Cc4ccc(Cl)cc4)c(=O)c23)CO1 | i | 20 | nt | 1 | 31
O=C(N/N=C/c1ccc(Cl)cc1Cl)C(=O)NC1CC1 | i | -1 | 0 | -10 | nt
CCOC(=O)c1ccc(NC(=O)CSC(=S)N2CCOCC2)cc1 | + | -3 | -0.17 | 97* | -62
COc1ccccc1/C=C/C1(C(=O)NC2CCCC2)CC(=O)N1c1ccc(F)cc1 (stereo unspecified) | i | -21 | nt | 85* | -14
CCn1c(C(=O)N2CCCC(C(=O)NCCc3ccc(C)cc3)C2)cc2sccc21 (stereo unspecified) | i | 44 | -2.4 | 8 | nt
COc1ccc(S(=O)(=O)NN(C)C(=O)c2nn(-c3ccccc3)ccc2=O)cc1 | i | 7 | -0.94 | -4 | nt
O=C(/C=C/Nc1ccccc1O)c1ccco1 | nt | nt | -0.37 | nt | nt
COc1ccccc1N(C)S(=O)(=O)c1ccc(C(=O)Nc2ccc(N3CCOCC3)cc2)cc1 | i | -3 | 0.33 | 99* | nt
CCOC(=O)N1CCN(C(=O)c2cn(C)c3ccc(S(=O)(=O)N4CCC(C)CC4)cc3c2=O)CC1 | i | -7 | 0.17 | -6 | 29
O=C(Nc1ccnc(=O)[nH]1)c1sc2ccccc2c1Cl | nt | nt | -0.04 | nt | nt
C=CCn1c(C)cc(C(=O)Cn2ncc(Cl)c(Cl)c2=O)c1C | i | -28 | ? | 87* | -28
COc1ccc(-c2csc(N=C(N)N)n2)cc1 | i | -3 | nt | 60* | 44
Cc1ccc(-n2c(C)cc(C(=O)CN3CCOCC3)c2C)cc1 | i | -8 | -0.23 | 6 | -47
N#Cc1nc(Cc2cccc3ccccc23)oc1NCCCn1ccnc1 | i | 54 | 0.39 | 59* | nt
COc1ccc(C2=NO[C@@H]3C(=O)N(C4CCCCC4)C(=O)[C@H]23)cc1OC | i | -6 | 0.55 | -6 | -13
COc1cc([N+](=O)[O-])cc2cc(C(=O)N3CCCC3)c(=O)oc12 | i | 2 | 0.28 | -7 | 11
COc1ccc(N2CCN(C(CNS(=O)(=O)c3cccs3)c3cccnc3)CC2)cc1 (stereo unspecified) | i | -19 | -1.6 | 98* | 10
OC(CNCCC(c1ccccc1)c1ccccc1)COc1ccccc1 (stereo unspecified) | i | 74* | -1.2 | 43 | nt
Cc1ccc(-n2nnnc2-c2ccccc2)cc1 | i | 19 | -0.85 | -4 | -67
COc1cc(O)c(/C=N/NC(=O)c2ccncc2)c(OC)c1[N+](=O)[O-] | i | -10 | 0.4 | -2 | nt
CCc1ccc(-c2cc(C(=O)N/N=C/c3ccccn3)[nH]n2)cc1 | i | -11 | 0.74 | 74* | -159
CC1CCN(CC(=O)Nc2cccc(Cl)c2)CC1 | i | -5 | 0.82 | 5 | nt
COc1cc(C2C(C#N)=C(N)N(Nc3ccccc3)C3=C2C(=O)CC(C)(C)C3)ccc1OCc1cccc(F)c1 (stereo unspecified) | i | -11 | -0.86 | 56* | -10
O=C(CC(=O)c1ccccc1O)c1cccc(F)c1 | i | 53 | -0.23 | 98* | -35
CCCCn1c(=O)[nH]c(=O)c2c1nc(-c1ccc(C)c([N+](=O)[O-])c1)n2CC | i | 18 | -0.19 | 99* | nt
CN1CC2([N+](=O)[O-])CC=C(OCCO)C([N+](=O)[O-])(C1)C2 (stereo unspecified) | i | -15 | -0.17 | -7 | 8
O=C(/C=C/c1ccccc1)Nc1cc(S(=O)(=O)N2CCOCC2)ccc1N1CCCC1 | i | -20 | 0.66 | -2 | 23

Screens deposited in PubChem BioAssay by several laboratories.
